The values that follow come from PubChem BioAssay (EPA / NIEHS).

For orientation: AC50 means the concentration at which the activity in the assay is half-maximal.

“And” between values parts separate entries of the source, which are not always exact repeats. Identical values can stand only once. Inconclusive results are not listed. Some compounds were tested as several samples or in several runs, with calls that do not always agree. The source made the active and inactive calls. How the source made its calls, unless noted: active means hit-call score of the fitted dose curve at least 0.9, where 1 is the maximum; inconclusive means response in the unintended direction; inactive means score below 0.9.

For test [1], the target named is Cytochrome P450 2C18 (Homo sapiens) (UniProt P33260). Description: NVS_ADME_hCYP2C18: NovaScreen (NVS) CYP450-related Enzyme Activity (ADME) Assay for human CYP2C18 (AID 2283103; active means hit-call score of the fitted dose curve at least 0.9, where 1 is the maximum; inactive means score below 0.9). The method, boiled down:
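Enzyme activity measured by fluorescence 0.5 h after compound addition, using recombinant CYP2C18 and a specific substrate. Actives from duplicate 10 uM screening were retested in concentration series (top 20 uM); acetonitrile served as negative baseline.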

The target in test [2] is human Raf-1 Proto-Oncogene, serine/threonine Kinase (RAF1), RAF1 (gene 5894) (UniProt P04049). Briefly: NVS_ENZ_hRAF1: NovaScreen (NVS) Enzymatic Assay for human Raf-1 Proto-Oncogene, serine/threonine Kinase (RAF1) (AID 2283216). Summed up:
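Single-point screening at 25 uM (duplicate), followed by singleton concentration-response to 50 uM maximum for chemicals exceeding threshold. Enzyme activity from fluorescent substrate-product mobility-shift separation after 1 h, relative to DMSO.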

Test [3] in a line: ATG_M_32_XSP2: Attagene TRANS-FACTORIAL Multi-Species (XSP2) HepG2 Assay for M19 Transcription Factor (Internal Marker) (AID 2283826). The method, boiled down: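 Transfected HepG2 (multiplexed GAL4-UAS reporters), 24 h chemical exposure, 3 nM 6-alpha-fluorotestosterone + 1.5 nM norgestrel added. RNA → oligo(dT) RT → PCR → 6-FAM primer extension → HpaI cut → CE. Fitted upward vs DMSO.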

For test [4], the target named is Androgen receptor (Homo sapiens) (UniProt P10275). Description: ATG_AR_TRANS: Attagene TRANS-FACTORIAL HepG2 Assay for human Androgen Receptor (AR) (AID 2282973). Conditions: HepG2 Attagene TRANS-FACTORIAL AR reporter transcription. The method, boiled down: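 Steps: transfect HepG2 with multiple GAL4-UAS reporter transcription units (TRANS format, exogenous NR-Gal4 protein); dose 24 h; isolate RNA, reverse-transcribe, PCR-amplify, FAM-label, HpaI-digest; resolve by capillary electrophoresis. Positive direction vs DMSO.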

The nature of test [5]: Tanguay_ZF_120hpf_MUSC: Oregon State University Tanguay Lab 120 Hour Post-fertilization zebrafish Assay for Muscle Malformation (AID 2284401; active means hit-call score of the fitted dose curve at least 0.9, where 1 is the maximum; inactive means score below 0.9). The method, boiled down:
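Scored as a binary brightfield endpoint at 120 hpf, fitted versus DMSO. Single dechorionated wild-type (Tropical 5D) zebrafish embryos per well, statically exposed at 28C from 6 hpf onward with final DMSO 0.64%.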

Test [6] addresses human CYP2C8, CYP2C8 (gene 1558) (UniProt P10632). Description: NVS_ADME_hCYP2C8: NovaScreen (NVS) CYP450-related Enzyme Activity (ADME) Assay for human CYP2C8 (AID 2283104; active means hit-call score of the fitted dose curve at least 0.9, where 1 is the maximum; inactive means score below 0.9). Summed up:
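Fluorescence readout of substrate turnover by recombinant CYP2C8 after 0.5 h, baseline acetonitrile. Single-concentration duplicate screen at 10 uM preceded singleton concentration series (max 20 uM) for compounds passing the inhibition threshold.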

For test [7], the target named is human CYP4F12, CYP4F12 (gene 66002) (UniProt Q9HCS2). Description: NVS_ADME_hCYP4F12: NovaScreen (NVS) CYP450-related Enzyme Activity (ADME) Assay for human CYP4F12 (AID 2283111). The method, boiled down: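 Recombinant enzyme with a fluorescent substrate, signal read at 0.5 h post-dose; activity loss analysed relative to acetonitrile. Compounds first run in duplicate at 10 uM, with follow-up concentration-response testing of actives.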

Test [8] relates to rat CYP2B1, gene 24300. Description: NVS_ADME_rCYP2B1: NovaScreen (NVS) CYP450-related Enzyme Activity (ADME) Assay for rat CYP2B1 (AID 2283117). Summed up: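 Cell-free fluorescence enzyme assay, recombinant rat CYP2B1, 0.75 h after dosing. Single-concentration duplicates at 10 uM preceded concentration series (max 20 uM) for actives; acetonitrile as negative-control baseline.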

For test [9], the target named is rat CYP2C12, Cyp2c12 (gene 25011) (UniProt P11510). Description: NVS_ADME_rCYP2C12: NovaScreen (NVS) CYP450-related Enzyme Activity (ADME) Assay for rat CYP2C12 (AID 2283119). Summed up: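 Fluorescent-substrate turnover by recombinant rat CYP2C12, measured at 0.5 h, normalized to acetonitrile vehicle. Chemicals screened first at a single 10 uM concentration in duplicate, with concentration series for actives.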

Test [10] concerns the target rat CYP2D1, Cyp2d1 (gene 266684) (UniProt P10633). Description: NVS_ADME_rCYP2D1: NovaScreen (NVS) CYP450-related Enzyme Activity (ADME) Assay for rat CYP2D1 (AID 2283122). Summed up: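 Rat CYP2D1 enzyme activity measured by fluorescence intensity in a cell-free format, 0.75 h post-dosing, acetonitrile as negative control. Screening at 10 uM in duplicate, with actives followed in concentration series up to 20 uM.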

Test [11] has as its target human AMP-activated Protein Kinase, alpha 1 (AMPKa1), PRKAA1 (gene 5562) (UniProt Q13131). Description: NVS_ENZ_hAMPKa1: NovaScreen (NVS) Enzymatic Assay for human AMP-activated Protein Kinase, alpha 1 (AMPKa1) (AID 2283130). Summed up:
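Compounds were screened in duplicate at 25 uM, and those reaching ~30% inhibition were titrated up to 50 uM. The enzyme was recombinant human AMPKα1, and kinase turnover was read by fluorescence/mobility shift 1 h post-dosing as loss of signal versus DMSO.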

Test [12] addresses human Fibroblast Growth Factor Receptor 1 (FGFR1), FGFR1 (gene 2260) (UniProt P11362). Briefly: NVS_ENZ_hFGFR1: NovaScreen (NVS) Enzymatic Assay for human Fibroblast Growth Factor Receptor 1 (FGFR1) (AID 2283159).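 Further: hits lower the signal so potencies describe inhibitors of the kinase.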 Summed up:
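Cell-free recombinant kinase with fluorescent substrate, product separated by electrophoretic mobility shift; read 1 hour after dosing, loss of signal relative to DMSO. Initial screen in duplicate at 25 uM, actives followed in concentration series.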

The target of test [13] is human NIMA (Never In Mitosis Gene A)-Related Kinase 2 (NEK2), NEK2 (gene 4751) (UniProt P51955). Briefly: NVS_ENZ_hNEK2: NovaScreen (NVS) Enzymatic Assay for human NIMA (Never In Mitosis Gene A)-Related Kinase 2 (NEK2) (AID 2283188). Summed up:
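Compounds were first screened in duplicate at 25 uM, with actives followed up in concentration series. Recombinant NEK2 activity, cell-free, was read 1 h after dosing by fluorescence intensity after mobility-shift separation. Signal loss was scored against DMSO.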

Test [14] addresses Norway rat Vesicular Monoamine Transporter (VMAT2), neurotransmitter transporter, Slc18a2 (gene 25549) (UniProt Q01827). Briefly: NVS_TR_rVMAT2: NovaScreen (NVS) Transporter Assay for Norway rat Vesicular Monoamine Transporter (VMAT2), neurotransmitter transporter (AID 2283376).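 Further: actives lower the bound radioligand signal below the DMSO level.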 The method, boiled down:
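Binding endpoint from rat forebrain tissue, cell-free; 1 h incubation; filtered radioligand counted; 25 uM duplicate primary then dose series; DMSO negative control.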

The test system of test [15] is rat Monoamine Oxidase, MAO-A, Central (MAOAC), gene 29253. Description: NVS_ENZ_rMAOAC: NovaScreen (NVS) Enzymatic Assay for rat Monoamine Oxidase, MAO-A, Central (MAOAC) (AID 2283243).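 Further: potency refers to inhibition seen as signal drop below DMSO baseline.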 Summed up: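 Single-concentration duplicate testing at 25 uM, then concentration-response for actives, in a lysate-based radiodetection MAO-A activity assay from rat brain. Enzyme activity measured 1.5 hours post-dosing; DMSO served as negative control and baseline.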

The target in test [16] is rat CYP1A2, Cyp1a2 (gene 24297) (UniProt P04799). Description: NVS_ADME_rCYP1A2: NovaScreen (NVS) CYP450-related Enzyme Activity (ADME) Assay for rat CYP1A2 (AID 2283115). The method, boiled down: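 Primary testing ran in duplicate at 10 uM, with actives re-tested across concentration series. Fluorescence intensity from substrate turnover by recombinant protein, measured 1 hour post-dosing, with signal loss scored against acetonitrile vehicle.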

In test [17] the target is human Acetylcholinesterase (AChE), ACHE (gene 43) (UniProt P22303). Description: NVS_ENZ_hAChE: NovaScreen (NVS) Enzymatic Assay for human Acetylcholinesterase (AChE) (AID 2283129). Summed up:
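Actives from a duplicate single-point screen (25 uM) were followed up in concentration series. Enzyme activity read by absorbance (colorimetric) 0.33 hour after dosing, cell-free, normalized to DMSO, with loss of signal scored.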

Test [18] addresses rat Acetylcholinesterase (AChE), Ache (gene 83817) (UniProt P37136). Description: NVS_ENZ_rAChE: NovaScreen (NVS) Enzymatic Assay for rat Acetylcholinesterase (AChE) (AID 2283233). Summed up:
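Compounds first screened at 25 uM in duplicate, then those passing threshold tested in concentration series up to 50 uM, against AChE from rat brain membranes. Enzyme activity read by absorbance at 0.33 h; inhibition scored versus DMSO.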

In test [19] the target is rat Monoamine Oxidase, MAO-B, Central (MAOBC), Maob (gene 25750) (UniProt P19643). Description: NVS_ENZ_rMAOBC: NovaScreen (NVS) Enzymatic Assay for rat Monoamine Oxidase, MAO-B, Central (MAOBC) (AID 2283238). The method, boiled down:
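Here MAO-B activity in rat brain preparations is quantified radiometrically, counts taken at 1.17 hours. Concentration-response runs reach 50 uM, with plate controls, and values are fitted as loss of signal from the DMSO baseline.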

Sequence of human CYP4F12, CYP4F12 (gene 66002) (Q9HCS2 whole entry, looked up): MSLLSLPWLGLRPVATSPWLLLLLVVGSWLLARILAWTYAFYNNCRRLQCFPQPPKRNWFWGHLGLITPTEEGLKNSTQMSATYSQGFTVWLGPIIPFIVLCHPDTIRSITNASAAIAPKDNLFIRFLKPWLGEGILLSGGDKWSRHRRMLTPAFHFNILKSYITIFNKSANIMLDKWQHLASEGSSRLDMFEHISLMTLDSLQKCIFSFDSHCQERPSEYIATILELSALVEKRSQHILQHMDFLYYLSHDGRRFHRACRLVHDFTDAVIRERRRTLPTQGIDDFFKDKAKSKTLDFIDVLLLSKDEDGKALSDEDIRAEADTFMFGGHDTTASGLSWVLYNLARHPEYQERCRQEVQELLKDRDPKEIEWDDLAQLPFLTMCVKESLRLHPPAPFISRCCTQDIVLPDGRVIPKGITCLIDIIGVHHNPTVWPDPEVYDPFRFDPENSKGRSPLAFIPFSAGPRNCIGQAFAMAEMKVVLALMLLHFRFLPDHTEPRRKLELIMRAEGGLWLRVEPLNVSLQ
Sequence of Cytochrome P450 2C18 (Homo sapiens) (P33260 whole entry, looked up): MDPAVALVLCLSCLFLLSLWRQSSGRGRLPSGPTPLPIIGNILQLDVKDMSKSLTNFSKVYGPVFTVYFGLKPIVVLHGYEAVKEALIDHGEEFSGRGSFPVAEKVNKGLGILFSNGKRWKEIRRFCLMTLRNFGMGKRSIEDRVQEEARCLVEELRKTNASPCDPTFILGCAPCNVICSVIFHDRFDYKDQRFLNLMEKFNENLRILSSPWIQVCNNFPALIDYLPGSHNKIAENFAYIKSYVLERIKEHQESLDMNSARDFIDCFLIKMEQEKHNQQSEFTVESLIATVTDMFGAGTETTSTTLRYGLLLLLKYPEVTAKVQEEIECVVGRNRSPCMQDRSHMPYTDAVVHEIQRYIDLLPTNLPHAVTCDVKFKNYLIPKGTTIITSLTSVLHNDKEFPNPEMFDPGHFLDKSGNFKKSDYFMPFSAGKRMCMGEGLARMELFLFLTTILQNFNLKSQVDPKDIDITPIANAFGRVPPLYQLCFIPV
Sequence of Androgen receptor (Homo sapiens) (P10275 whole entry, looked up, the tested form may be a part): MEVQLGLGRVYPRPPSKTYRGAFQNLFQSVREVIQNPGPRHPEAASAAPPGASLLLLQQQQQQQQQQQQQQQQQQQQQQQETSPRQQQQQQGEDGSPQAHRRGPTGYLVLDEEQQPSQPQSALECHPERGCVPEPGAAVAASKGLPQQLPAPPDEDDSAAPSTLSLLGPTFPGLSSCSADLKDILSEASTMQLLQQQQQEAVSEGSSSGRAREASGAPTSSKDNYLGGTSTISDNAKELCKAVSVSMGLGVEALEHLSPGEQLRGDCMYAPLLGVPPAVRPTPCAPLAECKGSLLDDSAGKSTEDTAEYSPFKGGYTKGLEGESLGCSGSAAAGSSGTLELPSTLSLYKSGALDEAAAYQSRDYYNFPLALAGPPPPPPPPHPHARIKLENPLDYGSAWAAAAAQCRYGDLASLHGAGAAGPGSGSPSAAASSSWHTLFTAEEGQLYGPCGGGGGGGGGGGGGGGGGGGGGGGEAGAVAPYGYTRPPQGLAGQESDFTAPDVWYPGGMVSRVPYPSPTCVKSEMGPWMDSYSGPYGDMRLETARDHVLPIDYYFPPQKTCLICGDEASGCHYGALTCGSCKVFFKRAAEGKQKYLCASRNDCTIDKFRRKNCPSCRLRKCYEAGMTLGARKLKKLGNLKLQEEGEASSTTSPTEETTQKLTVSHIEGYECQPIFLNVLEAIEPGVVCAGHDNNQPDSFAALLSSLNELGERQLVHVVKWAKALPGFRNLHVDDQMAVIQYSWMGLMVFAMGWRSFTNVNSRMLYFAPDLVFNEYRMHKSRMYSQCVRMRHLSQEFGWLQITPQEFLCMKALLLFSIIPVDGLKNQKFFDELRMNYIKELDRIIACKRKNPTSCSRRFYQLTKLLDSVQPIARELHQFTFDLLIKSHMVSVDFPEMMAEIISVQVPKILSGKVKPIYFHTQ
Sequence of rat Monoamine Oxidase, MAO-B, Central (MAOBC), Maob (gene 25750) (P19643 whole entry, looked up): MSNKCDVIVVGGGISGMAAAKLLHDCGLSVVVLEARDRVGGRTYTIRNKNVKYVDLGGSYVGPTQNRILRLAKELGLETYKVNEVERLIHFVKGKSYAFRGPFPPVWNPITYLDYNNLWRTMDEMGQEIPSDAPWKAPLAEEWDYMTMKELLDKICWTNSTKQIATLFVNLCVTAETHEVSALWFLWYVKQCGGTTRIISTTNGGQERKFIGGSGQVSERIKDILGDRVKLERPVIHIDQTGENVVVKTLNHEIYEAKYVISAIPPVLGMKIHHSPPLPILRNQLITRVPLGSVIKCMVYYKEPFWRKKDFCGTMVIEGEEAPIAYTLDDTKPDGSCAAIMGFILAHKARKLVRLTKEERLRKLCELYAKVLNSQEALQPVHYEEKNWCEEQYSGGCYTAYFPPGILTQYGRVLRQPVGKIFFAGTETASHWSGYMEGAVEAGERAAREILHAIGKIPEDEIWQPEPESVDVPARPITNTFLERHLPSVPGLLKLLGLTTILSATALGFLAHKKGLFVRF
Sequence of Norway rat Vesicular Monoamine Transporter (VMAT2), neurotransmitter transporter, Slc18a2 (gene 25549) (Q01827 whole entry, looked up): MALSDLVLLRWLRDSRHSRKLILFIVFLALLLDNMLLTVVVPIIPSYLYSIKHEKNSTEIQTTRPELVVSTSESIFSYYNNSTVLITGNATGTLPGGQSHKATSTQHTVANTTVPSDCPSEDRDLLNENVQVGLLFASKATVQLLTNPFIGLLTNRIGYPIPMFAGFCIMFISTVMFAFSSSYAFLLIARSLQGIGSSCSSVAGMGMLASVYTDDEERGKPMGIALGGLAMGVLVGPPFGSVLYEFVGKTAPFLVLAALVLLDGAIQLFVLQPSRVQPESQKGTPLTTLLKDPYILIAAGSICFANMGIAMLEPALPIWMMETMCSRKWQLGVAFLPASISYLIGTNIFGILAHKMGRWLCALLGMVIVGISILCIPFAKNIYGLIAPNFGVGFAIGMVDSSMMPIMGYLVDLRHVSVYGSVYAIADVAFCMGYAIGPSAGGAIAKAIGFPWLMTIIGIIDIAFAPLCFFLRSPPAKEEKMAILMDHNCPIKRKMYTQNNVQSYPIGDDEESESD
Sequence of human AMP-activated Protein Kinase, alpha 1 (AMPKa1), PRKAA1 (gene 5562) (Q13131 whole entry, looked up): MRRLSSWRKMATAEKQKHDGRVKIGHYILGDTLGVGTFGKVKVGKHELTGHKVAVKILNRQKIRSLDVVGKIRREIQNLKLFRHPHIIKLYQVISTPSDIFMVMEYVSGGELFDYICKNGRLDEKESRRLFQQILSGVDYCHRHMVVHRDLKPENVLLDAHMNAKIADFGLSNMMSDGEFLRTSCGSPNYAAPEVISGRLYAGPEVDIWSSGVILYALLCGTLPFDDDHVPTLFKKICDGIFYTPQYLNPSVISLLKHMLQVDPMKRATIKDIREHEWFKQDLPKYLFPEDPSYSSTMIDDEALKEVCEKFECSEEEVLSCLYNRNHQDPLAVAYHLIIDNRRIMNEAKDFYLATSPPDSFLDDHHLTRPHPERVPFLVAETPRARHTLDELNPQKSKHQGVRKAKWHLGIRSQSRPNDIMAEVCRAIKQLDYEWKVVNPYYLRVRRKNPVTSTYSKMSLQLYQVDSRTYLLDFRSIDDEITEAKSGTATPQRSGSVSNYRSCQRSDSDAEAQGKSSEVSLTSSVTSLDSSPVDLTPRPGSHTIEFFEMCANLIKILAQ
Sequence of rat CYP1A2, Cyp1a2 (gene 24297) (P04799 whole entry, looked up): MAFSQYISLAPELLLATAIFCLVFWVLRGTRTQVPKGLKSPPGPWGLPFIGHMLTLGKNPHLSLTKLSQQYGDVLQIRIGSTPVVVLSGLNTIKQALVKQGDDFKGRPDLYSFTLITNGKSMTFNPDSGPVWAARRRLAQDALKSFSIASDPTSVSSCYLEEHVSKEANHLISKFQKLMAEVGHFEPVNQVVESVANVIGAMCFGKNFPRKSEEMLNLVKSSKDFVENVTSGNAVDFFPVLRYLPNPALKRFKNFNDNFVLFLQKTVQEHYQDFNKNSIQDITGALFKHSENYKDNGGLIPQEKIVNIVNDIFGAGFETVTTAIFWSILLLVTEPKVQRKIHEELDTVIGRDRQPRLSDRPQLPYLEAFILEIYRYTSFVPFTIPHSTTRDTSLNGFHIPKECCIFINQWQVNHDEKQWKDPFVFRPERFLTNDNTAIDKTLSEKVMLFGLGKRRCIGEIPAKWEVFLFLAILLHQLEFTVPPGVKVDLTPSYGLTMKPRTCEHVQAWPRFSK
Sequence of human Fibroblast Growth Factor Receptor 1 (FGFR1), FGFR1 (gene 2260) (P11362 whole entry, looked up): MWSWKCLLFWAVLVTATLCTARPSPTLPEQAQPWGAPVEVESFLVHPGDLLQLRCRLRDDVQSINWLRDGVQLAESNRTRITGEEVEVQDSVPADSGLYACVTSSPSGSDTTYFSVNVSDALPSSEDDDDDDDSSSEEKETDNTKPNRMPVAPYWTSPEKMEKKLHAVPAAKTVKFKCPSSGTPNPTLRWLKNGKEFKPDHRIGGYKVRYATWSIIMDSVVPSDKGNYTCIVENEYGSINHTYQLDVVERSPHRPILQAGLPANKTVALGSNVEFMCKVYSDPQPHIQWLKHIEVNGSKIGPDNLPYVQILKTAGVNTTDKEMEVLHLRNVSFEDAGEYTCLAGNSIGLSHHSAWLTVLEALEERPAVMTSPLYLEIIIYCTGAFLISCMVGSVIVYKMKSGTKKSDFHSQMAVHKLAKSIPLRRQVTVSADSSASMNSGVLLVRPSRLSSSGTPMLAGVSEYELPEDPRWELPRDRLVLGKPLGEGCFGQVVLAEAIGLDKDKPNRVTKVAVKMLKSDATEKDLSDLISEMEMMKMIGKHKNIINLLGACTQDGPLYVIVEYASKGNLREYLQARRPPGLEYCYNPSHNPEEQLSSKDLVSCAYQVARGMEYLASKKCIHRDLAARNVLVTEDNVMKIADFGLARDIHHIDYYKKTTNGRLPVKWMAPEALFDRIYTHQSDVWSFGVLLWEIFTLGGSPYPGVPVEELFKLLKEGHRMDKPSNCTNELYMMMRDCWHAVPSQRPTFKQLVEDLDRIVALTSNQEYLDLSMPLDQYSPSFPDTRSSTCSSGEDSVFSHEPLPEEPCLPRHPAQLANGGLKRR

As for `CCCCC(CC)CN1C(=O)C2C3C=CC(C3)C2C1=O` (stereo not drawn), the AC50 in test [1] is 4.81 µM (active); in [3], 174 µM (active). Besides, the compound was called inactive in [2].
Turning to `N=C(N)C(F)(F)C(F)(F)C(F)(F)C(F)(F)C(F)(F)C(F)(F)C(F)(F)F`, the compound was classed as inactive in test [4] and in test [5].
With `Oc1ccc(C(c2ccc(O)cc2)C(Cl)(Cl)Cl)cc1`, the AC50 in [1] is 0.668 µM (active); in [6] it was 1.06 µM (active); in test [7] it was 0.615 µM (active); in [8], 9.18 µM (active); in [10], 2.7 µM (active); in test [11], 19.6 µM (active). The AC50 is 33.1 µM (active) in [12] and 7.63 µM (active) in test [14]. For the same compound, the compound was classed as inactive in test [9], in [13] and in test [3].
With `C#C[C@]1(O)CC[C@H]2[C@@H]3CCc4cc(O)ccc4[C@H]3CC[C@@]21C`, the AC50 was 1.46 µM (active) and 1.72 µM (active) in [1]; 2.5 µM (active) and 4.16 µM (active) and 1.77 µM (active) in [8]. Moreover, the result in test [1] and in test [15] was inactive.
Take `O=S(=O)(O)CCC(F)(F)C(F)(F)C(F)(F)C(F)(F)F`: the outcome in test [4] and in test [5] was inactive.
Turning to `C=CC(=O)OCC(F)(F)C(F)(F)C(F)(F)C(F)(F)COC(=O)C=C`, the outcome in test [4] and in [5] was inactive.
In the case of `CSC(=O)c1cccc2nnsc12`, the AC50 was 3.8 µM (active) in test [1], 1.32 µM (active) in [18], 25 µM (active) in test [19] and 28.2 µM (active) in test [15]. For the same compound, the result in test [16] and in [17] was inactive.
As to `CCCCC(CC)COC(=O)c1ccccc1C(=O)O` (stereo not drawn), the call in [1] and in [7] was inactive.
On to `CC1=CC(=O)/C(=C(/C)O)C(=O)O1`, for which, in [7], the AC50 was 1.52 µM (active).
